# Data from the supplement of paper PMC8728848.
# About 410 targets per protein were measured; listed, in parts, are those with the strongest signals and a random draw of the rest.
# How the values were obtained:
# Experiment in all cases: glycan array binding signal (z-score within array); higher = stronger binding
# Settings in all cases: glycan notation: IUPAC condensed, linker removed
# [1] = biological target: Glc(a1-4)Glc
# Procedure, shortened: (§1)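 The Consortium for Functional Glycomics database supplied 3228 glycan arrays, of which those lacking an available protein sequence were dropped. The binding signal, a within-array Z-score, was averaged across arrays of the same protein sequence and across linkers. Negative scores can be read as non-binding.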
# [2] = biological target: GlcA(b1-3)Gal
# Procedure, shortened: as §1
# [3] = biological target: GlcNAc(a1-3)Gal(b1-4)GlcNAc
# Procedure, shortened: as §1
# [4] = biological target: GlcNAc(a1-4)Gal(b1-4)GlcNAc(b1-3)Gal(b1-4)GlcNAc(b1-3)Gal(b1-4)GlcNAc
# Procedure, shortened: as §1
# [5] = biological target: GlcNAc(a1-6)Gal(b1-4)GlcNAc
# Procedure, shortened: as §1
# [6] = biological target: GlcNAc(b1-2)Man(a1-3)[GlcNAc(b1-2)Man(a1-6)]Man(b1-4)GlcNAc(b1-4)GlcNAc
# Procedure, shortened: as §1
# [7] = biological target: GlcNAc(b1-2)Man(a1-3)[GlcNAc(b1-4)][GlcNAc(b1-2)Man(a1-6)]Man(b1-4)GlcNAc(b1-4)[Fuc(a1-6)]GlcNAc
# Procedure, shortened: as §1
# [8] = biological target: GlcNAc(b1-2)[GlcNAc(b1-6)]Man(a1-6)[GlcNAc(b1-2)Man(a1-3)]Man(b1-4)GlcNAc(b1-4)GlcNAc
# Procedure, shortened: as §1
# [9] = biological target: GlcNAc(b1-2)[GlcNAc(b1-6)]Man(a1-6)[GlcNAc(b1-2)Man(a1-3)]Man(b1-4)GlcNAc(b1-4)[Fuc(a1-6)]GlcNAc
# Procedure, shortened: as §1
# [10] = biological target: GlcNAc(b1-3)Gal(b1-3)GalNAc
# Procedure, shortened: as §1
# [11] = biological target: GlcNAc(b1-3)Gal(b1-4)GlcNAc(b1-3)Gal(b1-4)GlcNAc
# Procedure, shortened: as §1
# [12] = biological target: GlcNAc(b1-3)Gal(b1-4)GlcNAc(b1-3)Gal(b1-4)GlcNAc(b1-3)Gal(b1-4)GlcNAc(b1-3)Gal(b1-4)GlcNAc(b1-2)[GlcNAc(b1-3)Gal(b1-4)GlcNAc(b1-3)Gal(b1-4)GlcNAc(b1-3)Gal(b1-4)GlcNAc(b1-3)Gal(b1-4)GlcNAc(b1-6)]Man(a1-6)[GlcNAc(b1-3)Gal(b1-4)GlcNAc(b1-3)Gal(b1-4)GlcNAc(b1-3)Gal(b1-4)GlcNAc(b1-3)Gal(b1-4)GlcNAc(b1-2)Man(a1-3)]Man(b1-4)GlcNAc(b1-4)[Fuc(a1-6)]GlcNAc
# Procedure, shortened: as §1
# [13] = biological target: GlcNAc(b1-3)Gal(b1-4)GlcNAc(b1-3)[GlcNAc(b1-3)Gal(b1-4)GlcNAc(b1-3)]GalNAc
# Procedure, shortened: as §1
# [14] = biological target: GlcNAc(b1-3)Gal(b1-4)GlcNAc(b1-6)[GlcNAc(b1-3)Gal(b1-3)]GalNAc
# Procedure, shortened: as §1
# [15] = biological target: GlcNAc(b1-3)Man
# Procedure, shortened: as §1
# [16] = biological target: Man(a1-2)Man(a1-3)[Man(a1-6)]Man(a1-6)[Man(a1-2)Man(a1-3)]Man(b1-4)GlcNAc(b1-4)GlcNAc
# Procedure, shortened: as §1
# [17] = biological target: Man(a1-2)Man(a1-6)[Man(a1-3)]Man(a1-6)[Man(a1-2)Man(a1-2)Man(a1-3)]Man
# Procedure, shortened: as §1
# [18] = biological target: Man(a1-3)[Man(a1-6)]Man(a1-6)[Man(a1-2)Man(a1-3)]Man(b1-4)GlcNAc(b1-4)GlcNAc
# Procedure, shortened: as §1
# [19] = biological target: Neu5Ac(a2-3)Gal(b1-3)GalNAc(b1-4)[Neu5Ac(a2-3)]Gal(b1-4)Glc
# Procedure, shortened: as §1
# [20] = biological target: Neu5Ac(a2-3)Gal(b1-3)[Neu5Ac(a2-6)]GlcNAc(b1-3)[Fuc(a1-3)[Gal(b1-4)]GlcNAc(b1-6)]Gal(b1-4)Glc
# Procedure, shortened: as §1
# [21] = biological target: Neu5Ac(a2-3)Gal(b1-4)GlcNAc(b1-2)Man(a1-3)[GlcNAc(b1-4)][Neu5Ac(a2-3)Gal(b1-4)GlcNAc(b1-2)Man(a1-6)]Man(b1-4)GlcNAc(b1-4)GlcNAc
# Procedure, shortened: as §1
# [22] = biological target: Neu5Ac(a2-3)Gal(b1-4)GlcNAc(b1-3)Gal(b1-4)GlcNAc(b1-3)[Neu5Ac(a2-3)Gal(b1-4)GlcNAc(b1-3)Gal(b1-4)GlcNAc(b1-6)]GalNAc
# Procedure, shortened: as §1
# [23] = biological target: Neu5Ac(a2-3)Gal(b1-4)GlcNAc(b1-3)Gal(b1-4)GlcNAc(b1-6)[Gal(b1-3)]GalNAc
# Procedure, shortened: as §1
# [24] = biological target: Neu5Ac(a2-3)GalNAc(b1-4)GlcNAc
# Procedure, shortened: as §1
# [25] = biological target: Neu5Ac(a2-6)Gal(b1-4)GlcNAc(b1-2)Man(a1-3)Man(b1-4)GlcNAc(b1-4)GlcNAc
# Procedure, shortened: as §1
# [26] = biological target: Neu5Ac(a2-6)Gal(b1-4)GlcNAc(b1-3)Gal(b1-3)GlcNAc
# Procedure, shortened: as §1
# [27] = biological target: Neu5Ac(a2-8)Neu5Ac(a2-3)Gal(b1-3)GalNAc(b1-4)[Neu5Ac(a2-3)]Gal(b1-4)Glc
# Procedure, shortened: as §1
# [28] = biological target: Neu5Ac9Ac(a2-6)Gal(b1-4)GlcNAc
# Procedure, shortened: as §1
# [29] = biological target: Neu5Gc(a2-3)Gal(b1-4)[Fuc(a1-3)]GlcNAc
# Procedure, shortened: as §1
# [30] = biological target: Neu5Gc(a2-8)Neu5Gc(a2-6)Gal(b1-4)GlcNAc
# Procedure, shortened: as §1
binder,measurement,setting,value
SSR2 (Sclerotium rolfsii) (protein) MVYKITVRVYQTNPDAFFHPVEKTVWKYANGGTWSITDDQHVLTMGGSGTSGTLRFHADNGESFTATFGVHNYKRWCDIVTNLAADETGMVINQQYYSQKNREEARERQLSNYQVKNAKGRNFQIVYTEAEGNDLHANLIIG,glycan array binding signal (z-score),[1],-0.262
same,glycan array binding signal (z-score),[2],-0.282
same,glycan array binding signal (z-score),[3],3.71
same,glycan array binding signal (z-score),[4],6.99
same,glycan array binding signal (z-score),[5],0.528
same,glycan array binding signal (z-score),[6],6.77
same,glycan array binding signal (z-score),[7],2.85
same,glycan array binding signal (z-score),[8],4.32
same,glycan array binding signal (z-score),[9],4.49
same,glycan array binding signal (z-score),[10],3.63
same,glycan array binding signal (z-score),[11],0.873
same,glycan array binding signal (z-score),[12],1.3
same,glycan array binding signal (z-score),[13],0.552
same,glycan array binding signal (z-score),[14],1.62
same,glycan array binding signal (z-score),[15],-0.149
same,glycan array binding signal (z-score),[16],-0.276
same,glycan array binding signal (z-score),[17],-0.303
same,glycan array binding signal (z-score),[18],-0.244
same,glycan array binding signal (z-score),[19],-0.28
same,glycan array binding signal (z-score),[20],-0.288
same,glycan array binding signal (z-score),[21],-0.284
same,glycan array binding signal (z-score),[22],-0.267
same,glycan array binding signal (z-score),[23],0.625
same,glycan array binding signal (z-score),[24],-0.279
same,glycan array binding signal (z-score),[25],-0.286
same,glycan array binding signal (z-score),[26],-0.286
same,glycan array binding signal (z-score),[27],-0.271
same,glycan array binding signal (z-score),[28],-0.291
same,glycan array binding signal (z-score),[29],-0.284
same,glycan array binding signal (z-score),[30],-0.286
